# From PubChem BioAssay AID1347165 (National Center for Advancing Translational Sciences (NCATS), 2019)
# Screen size: about 220,000 compounds; about 5,700 (2.6%) were called active. Where a call stands in place of a potency, no number is given. Another 18% or so got no clear call; they are omitted. This is one part of a sample in which actives are shown more often than they occur. Calls come from the whole dose curve; as a rule, active = well fitted inhibition curve with a large enough effect; inconclusive = small, poorly fitted or top-dose-only effect; inactive = no such curve, though single readings can be large or run the other way.
# Target: Lysine-specific demethylase 5B (Homo sapiens) (UniProt Q9UGL1)
# Assay: Primary screen for KDM5B Histone Demethylases FDH-coupled qHTS; note: nearly all actives have a fitted effect of over 70% in size
# Details: FDH-coupled NADH fluorescence (FDH is formaldehyde dehydrogenase); series mostly up to 57.7 µM
# Procedure, shortened: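 Here, H3K4me3 peptide (12.5 µM in substrate mix) is demethylated by KDM5BΔAP, 200 nM final, after 10 min compound exposure. Formaldehyde product is coupled through FDH (0.25 U/mL in mix) to NADH fluorescence; 30-min ΔRFU feeds dose-response curves.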
# Potency is the fitted concentration of half-maximal effect.
# Chain of Lysine-specific demethylase 5B (Homo sapiens) (Q9UGL1 whole entry, looked up): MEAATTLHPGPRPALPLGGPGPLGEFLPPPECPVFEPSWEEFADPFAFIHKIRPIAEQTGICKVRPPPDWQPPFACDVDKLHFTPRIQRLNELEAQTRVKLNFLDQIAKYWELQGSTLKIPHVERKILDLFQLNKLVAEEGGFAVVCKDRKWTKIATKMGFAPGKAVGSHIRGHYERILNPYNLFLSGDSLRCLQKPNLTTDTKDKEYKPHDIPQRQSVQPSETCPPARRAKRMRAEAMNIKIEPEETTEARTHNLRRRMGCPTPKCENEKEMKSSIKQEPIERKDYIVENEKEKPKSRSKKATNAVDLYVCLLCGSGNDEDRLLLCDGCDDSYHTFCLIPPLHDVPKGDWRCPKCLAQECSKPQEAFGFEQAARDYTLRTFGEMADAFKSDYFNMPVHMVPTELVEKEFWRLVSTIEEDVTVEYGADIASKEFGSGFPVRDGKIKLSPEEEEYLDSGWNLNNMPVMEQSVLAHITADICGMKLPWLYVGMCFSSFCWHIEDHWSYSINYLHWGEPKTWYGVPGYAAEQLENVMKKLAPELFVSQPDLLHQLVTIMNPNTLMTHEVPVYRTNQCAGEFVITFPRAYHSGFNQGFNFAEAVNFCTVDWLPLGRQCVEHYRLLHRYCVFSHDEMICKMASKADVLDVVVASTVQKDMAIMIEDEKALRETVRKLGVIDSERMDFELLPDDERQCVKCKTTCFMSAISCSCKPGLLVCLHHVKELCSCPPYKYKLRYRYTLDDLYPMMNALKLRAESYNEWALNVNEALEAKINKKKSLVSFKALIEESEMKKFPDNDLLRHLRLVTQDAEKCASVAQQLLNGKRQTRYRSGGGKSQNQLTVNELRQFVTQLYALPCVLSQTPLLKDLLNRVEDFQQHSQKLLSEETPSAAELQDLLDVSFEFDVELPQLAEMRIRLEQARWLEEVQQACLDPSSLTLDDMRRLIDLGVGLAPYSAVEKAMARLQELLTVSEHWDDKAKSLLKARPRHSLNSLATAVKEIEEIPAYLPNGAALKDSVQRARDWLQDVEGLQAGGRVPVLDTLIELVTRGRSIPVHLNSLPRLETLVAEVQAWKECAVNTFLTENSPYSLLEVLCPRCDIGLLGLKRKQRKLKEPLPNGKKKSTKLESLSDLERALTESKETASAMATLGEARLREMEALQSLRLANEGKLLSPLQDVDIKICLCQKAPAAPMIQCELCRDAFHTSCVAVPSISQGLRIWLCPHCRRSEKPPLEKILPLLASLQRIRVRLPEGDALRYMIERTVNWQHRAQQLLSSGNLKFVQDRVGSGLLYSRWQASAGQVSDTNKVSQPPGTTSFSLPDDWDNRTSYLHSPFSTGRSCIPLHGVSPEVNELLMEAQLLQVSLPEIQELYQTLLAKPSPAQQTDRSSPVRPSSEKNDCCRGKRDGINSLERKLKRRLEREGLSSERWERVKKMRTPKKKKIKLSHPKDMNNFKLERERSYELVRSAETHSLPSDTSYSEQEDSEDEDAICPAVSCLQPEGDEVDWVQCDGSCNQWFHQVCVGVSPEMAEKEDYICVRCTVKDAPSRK
row,SMILES,Potency
1,CC(c1nc(-c2cccs2)no1)N(C)Cc1ccc(F)cc1F (stereo not given),inactive
2,COc1ccc(CNC(=O)c2ccc3c(c2)nc2n3CCOC2)c(OC)c1,inactive
3,COc1cccc(NC(=O)Cn2c(=O)cc(C)c3c(C)nn(-c4cccc(F)c4)c32)c1,inactive
4,CCC(C)NC(=O)c1sccc1-c1ccccc1 (stereo not given),inactive
5,O=C(NCc1ccc(CN2CCCCC2)cc1)c1cc2ccccc2oc1=O,inactive
6,CC(NC(=O)c1ccc2c(c1)CCCC2)c1ccccc1 (stereo not given),inactive
7,COc1ccccc1-c1nc(C(=O)NCc2cccs2)n2ccncc12,28.2 µM (active)
8,CC1(C(=O)NCc2ccc3c(c2)OCO3)CCc2cnc(NCc3ccccc3)nc21 (stereo not given),25.1 µM (active)
9,Cc1cc2c(s1)CCCCCCCCCC/C2=N\Nc1ccc([N+](=O)[O-])cc1,inactive
10,O=C(NCc1cccnc1)c1nc(-c2ccc(Cl)nc2)c2cnccn12,63.1 µM (active)
11,N#Cc1cccc(CN2C[C@H](O)C[C@H]2c2nc(-c3ccccn3)no2)c1,inactive
12,Cc1ccc(NC(=O)c2ccc(F)cc2Cl)nc1,inactive
13,Cc1cc(OCC(=O)N2CCN(c3ncccn3)CC2)ccc1Cl,inactive
14,CN1CCN([C@H]2CCN(C(=O)Cc3cccc(O)c3)C[C@H]2CCCO)CC1,inactive
15,Cn1cnnc1-c1cccc(NC(=O)c2ccc3c(c2)OCO3)c1,inactive
16,O=C1CCC/C(=N/NC(=O)c2cc(-c3ccncc3)nc3ccccc23)C1,inactive
17,COc1ccc(OC)c(C2C3=C(CC(C)(C)CC3=O)Nc3nc(-c4cccc(C)c4)nn32)c1 (stereo not given),inactive
18,O=C(Nc1ccc(-c2nnc3n2CCCC3)cc1)c1ccccn1,inactive
19,CNC(=O)[C@@H]1CN(C(=O)Cc2cccnc2)C[C@H]1COC,inactive
20,CNC(=O)c1cccc(-c2cnc3[nH]cc(CC(=O)NCc4cccc(F)c4)c3c2)c1,inactive
21,COc1ccc(-c2nc3ccc(C(=O)NCc4ccc(C)cc4)cc3nc2-c2ccc(OC)cc2)cc1,inactive
22,O=C(N[C@H]1CCOC[C@H]1C1CCOCC1)c1cccc2nccnc12,inactive
23,Cc1cccc(OCc2nn3c(CN4CCOCC4)nnc3s2)c1,inactive
24,CC(c1nc2ccccc2s1)N(C)C(=O)c1cccc(S(=O)(=O)Nc2ccc(Cl)cc2)c1 (stereo not given),inactive
25,CC1(C)C2CCC1(CS(=O)(=O)NCCc1c[nH]c3ccccc13)C(=O)C2 (stereo not given),inactive
26,Oc1ccccc1CN1C[C@H](O)C[C@H]1c1nc(Cc2ccc(F)cc2Cl)no1,inactive
27,O=C(Nc1ccc(Cl)cc1)c1nc2c(o1)CCN(Cc1ccsc1)CC2,31.6 µM (active)
28,CC(C)C(=O)Nc1ccc2oc(-c3cccc(Cl)c3)nc2c1,inactive
29,COc1cccc(CN2Cc3nc(Nc4cccc(F)c4)ccc3OCC2=O)c1,28.2 µM (active)
30,O=C(c1ccc(Cl)cc1)N(Cc1ccco1)c1ccc(O)cc1,inactive
